Measurements from PubChem BioAssay.
Activity calls are given as the source filed them.

Assays:
[1] = test system: PRMT1 (protein arginine N-methyltransferase 1); assay: small molecules binding arginine methyltransferase PRMT1 – biochemical, small-molecule microarray, 635 nm fluorescence, primary screen (AID 1088); conditions: higher = more signal;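 also: binding of Prmt1 protein to compounds spotted on small-molecule microarray slides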
[2] = growth effects on S. cerevisiae YJM789 – YJM789 clinical isolate, OD600, 24 h, basal, primary screen (AID 1089); conditions: higher = more signal, called active from +8 up or from −8 down;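 also: growth of clinical yeast isolate S. cerevisiae YJM 789 seeded 1000 cells per well; test concentration not given here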
[3] = S. pombe growth modifiers, basal conditions – strain 972, OD600, 24 h, no modulator, primary screen (AID 1090);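 also: basal condition with compound alone and no growth modifier present; test concentration not given here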; conditions: S. pombe 972 growth, higher = more signal, called active from +8 up or from −8 down
[4] = budding yeast growth modifiers under rapamycin – strain BY4716, OD600, 96 h, primary screen (AID 1091); also: test concentration not given here; conditions: S. cerevisiae BY4716 + rapamycin, higher = more signal, called active from +8 up or from −8 down
[5] = target: Torsin-1A-interacting protein 2 (Homo sapiens) (UniProt Q8NFQ8); assay: small molecules binding lysate-expressed LULL1 – cell lysate, human LULL1 lysate, 635/667 nm fluorescence, primary screen (AID 1092); conditions: small-molecule microarray, hLULL1 lysate binding, 635 nm fluorescence; higher = more signal;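 also: probe is lysate of COS7 cells overexpressing human LULL1; score merges per-feature 667 nm fluorescence with signal-to-noise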
[6] = optical density change of DRC41 E. coli – strain DRC41, OD650, 24 h, E. coli filamentation project, primary screen (AID 1093);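 also: MC1000 strain lacking acrAB efflux and sulA so SOS filamentation is blocked; test concentration not given here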; conditions: E. coli DRC41 growth, higher = more signal, called active from +8 up or from −8 down
[7] = probe aLefty2 binding to arrayed compounds – biochemical, biotinylated probe, 635/667 nm fluorescence, primary screen (AID 1094); conditions: small-molecule microarray, higher = more signal;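 also: score merges spot fluorescence near 667 nm with spot signal-to-noise ratio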
[8] = test system: Noggin (protein binding on small-molecule microarray); assay: small molecules binding Noggin protein – biochemical, 635/667 nm fluorescence, primary screen (AID 1095); conditions: 635 nm fluorescence, higher = more signal;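 also: score merges 667 nm feature fluorescence with signal to noise over triplicate slides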
[9] = target: Neurogenic locus notch homolog protein 3 (Homo sapiens) (UniProt Q9UM47); assay: small molecules binding NOTCH3 protein – biochemical, 635/667 nm fluorescence, primary screen (AID 1096); conditions: small-molecule microarray, 635 nm fluorescence, higher = more signal
[10] = probe aEGFR binding to arrayed compounds – biochemical, biotinylated probe, 635/667 nm fluorescence, primary screen (AID 1097); conditions: small-molecule microarray, higher = more signal;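 also: probe is a biotinylated anti-EGFR antibody binding compounds printed on slides; score combines fluorescence near 667 nm and signal to noise of each spot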
[11] = test system: Plasmodium falciparum Sir2 (PF13_0152, Sir2A); assay: Plasmodium falciparum Sir2A binding compounds – biochemical, small-molecule microarray, 635 nm fluorescence, primary screen (AID 1098); conditions: fluorescence 635 nm, higher = more signal;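 also: score merges spot fluorescence intensity with its signal-to-noise ratio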
[12] = probe aDKK1 binding to arrayed compounds – biochemical, biotinylated probe, 635/667 nm fluorescence, primary screen (AID 1099); conditions: small-molecule microarray, higher = more signal;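 also: score merges 667nm spot fluorescence with signal to noise across triplicate slides; reference of the scale not given here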
[13] = probe aCHRDL2 binding to arrayed compounds – biochemical, biotinylated probe, 635/667 nm fluorescence, primary screen (AID 1100); conditions: small-molecule microarray, higher = more signal
[14] = change in splice reporter luminescence, either direction, cell-based, HEK293, spliceosome inhibition project, primary screen (AID 1101); conditions: HEK293 splicing luciferase reporter, 24 h, higher = more signal, called active from +8 up or from −8 down;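 also: HEK293 cells carrying a splicing-competent luciferase reporter gene; test concentration not given here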
[15] = target: Fibroblast growth factor 10 (Homo sapiens) (UniProt O15520); assay: compounds binding fibroblast growth factor 10 – biochemical, small-molecule microarray, 635 nm fluorescence, primary screen (AID 1102); conditions: FGF10 binding, fluorescence 635 nm, higher = more signal
[16] = test system: glycogen synthase kinase-3 (GSK3A per assay name; protocol says GSK3B); assay: compounds binding glycogen synthase kinase-3 – biochemical, small-molecule microarray, 635 nm fluorescence, GSK3A, primary screen (AID 1103); conditions: fluorescence 635 nm, higher = more signal; also: the record names both GSK3A and GSK3B
[17] = target: Epidermal growth factor receptor (Homo sapiens) (UniProt P00533); assay: compounds binding epidermal growth factor receptor – biochemical, small-molecule microarray, 635 nm fluorescence, primary screen (AID 1104); conditions: EGFR binding, higher = more signal;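 also: score merges 667 nm emission intensity with spot signal to noise over triplicate slides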
[18] = target: Follistatin-related protein 3 (Homo sapiens) (UniProt O95633); assay: compounds binding follistatin-related protein 3 – biochemical, small-molecule microarray, 635 nm fluorescence, primary screen (AID 1105); conditions: FSTL3 binding, higher = more signal;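 also: score merges emission near 667 nm and signal to noise per printed spot across three slides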
[19] = target: Dickkopf-related protein 1 (Homo sapiens) (UniProt O94907); assay: small molecules binding DKK1 protein – biochemical, small-molecule microarray, 635 nm fluorescence scan, primary screen (AID 1106); conditions: higher = more signal;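 also: score merges emission near 667 nm with signal to noise over three replicate slides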
[20] = test system: Inhibin beta A chain (activin A); assay: small molecules binding activin A – biochemical, small-molecule microarray, 635 nm fluorescence scan, primary screen (AID 1107); conditions: INHBA, higher = more signal;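 also: mouse activin A protein probed at 4.33 µg/mL on printed slides; score merges bound-protein fluorescence near 667 nm with spot signal-to-noise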

Torsin-1A-interacting protein 2 (Homo sapiens), sequence (Q8NFQ8 whole entry, looked up): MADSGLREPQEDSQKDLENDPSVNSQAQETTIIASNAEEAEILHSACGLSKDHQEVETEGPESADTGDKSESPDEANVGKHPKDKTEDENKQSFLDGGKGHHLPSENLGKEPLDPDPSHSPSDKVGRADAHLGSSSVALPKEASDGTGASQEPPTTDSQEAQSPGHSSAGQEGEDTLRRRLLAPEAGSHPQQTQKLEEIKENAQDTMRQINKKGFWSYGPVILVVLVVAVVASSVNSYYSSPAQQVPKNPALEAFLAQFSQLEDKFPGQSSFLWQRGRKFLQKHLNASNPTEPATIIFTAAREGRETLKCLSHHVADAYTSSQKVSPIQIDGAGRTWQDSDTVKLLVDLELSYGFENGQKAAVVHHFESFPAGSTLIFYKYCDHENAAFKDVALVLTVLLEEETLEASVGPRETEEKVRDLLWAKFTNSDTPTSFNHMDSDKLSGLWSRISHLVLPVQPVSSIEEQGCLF
Follistatin-related protein 3 (Homo sapiens), sequence (O95633 whole entry, looked up): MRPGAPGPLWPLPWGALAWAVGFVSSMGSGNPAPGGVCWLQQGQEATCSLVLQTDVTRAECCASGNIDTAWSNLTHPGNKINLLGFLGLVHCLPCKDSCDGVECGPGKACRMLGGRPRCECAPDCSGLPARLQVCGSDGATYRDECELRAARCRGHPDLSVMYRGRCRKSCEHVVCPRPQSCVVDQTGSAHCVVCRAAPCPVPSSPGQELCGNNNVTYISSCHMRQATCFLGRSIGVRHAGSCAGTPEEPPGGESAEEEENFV
Epidermal growth factor receptor (Homo sapiens), sequence (P00533 whole entry, looked up): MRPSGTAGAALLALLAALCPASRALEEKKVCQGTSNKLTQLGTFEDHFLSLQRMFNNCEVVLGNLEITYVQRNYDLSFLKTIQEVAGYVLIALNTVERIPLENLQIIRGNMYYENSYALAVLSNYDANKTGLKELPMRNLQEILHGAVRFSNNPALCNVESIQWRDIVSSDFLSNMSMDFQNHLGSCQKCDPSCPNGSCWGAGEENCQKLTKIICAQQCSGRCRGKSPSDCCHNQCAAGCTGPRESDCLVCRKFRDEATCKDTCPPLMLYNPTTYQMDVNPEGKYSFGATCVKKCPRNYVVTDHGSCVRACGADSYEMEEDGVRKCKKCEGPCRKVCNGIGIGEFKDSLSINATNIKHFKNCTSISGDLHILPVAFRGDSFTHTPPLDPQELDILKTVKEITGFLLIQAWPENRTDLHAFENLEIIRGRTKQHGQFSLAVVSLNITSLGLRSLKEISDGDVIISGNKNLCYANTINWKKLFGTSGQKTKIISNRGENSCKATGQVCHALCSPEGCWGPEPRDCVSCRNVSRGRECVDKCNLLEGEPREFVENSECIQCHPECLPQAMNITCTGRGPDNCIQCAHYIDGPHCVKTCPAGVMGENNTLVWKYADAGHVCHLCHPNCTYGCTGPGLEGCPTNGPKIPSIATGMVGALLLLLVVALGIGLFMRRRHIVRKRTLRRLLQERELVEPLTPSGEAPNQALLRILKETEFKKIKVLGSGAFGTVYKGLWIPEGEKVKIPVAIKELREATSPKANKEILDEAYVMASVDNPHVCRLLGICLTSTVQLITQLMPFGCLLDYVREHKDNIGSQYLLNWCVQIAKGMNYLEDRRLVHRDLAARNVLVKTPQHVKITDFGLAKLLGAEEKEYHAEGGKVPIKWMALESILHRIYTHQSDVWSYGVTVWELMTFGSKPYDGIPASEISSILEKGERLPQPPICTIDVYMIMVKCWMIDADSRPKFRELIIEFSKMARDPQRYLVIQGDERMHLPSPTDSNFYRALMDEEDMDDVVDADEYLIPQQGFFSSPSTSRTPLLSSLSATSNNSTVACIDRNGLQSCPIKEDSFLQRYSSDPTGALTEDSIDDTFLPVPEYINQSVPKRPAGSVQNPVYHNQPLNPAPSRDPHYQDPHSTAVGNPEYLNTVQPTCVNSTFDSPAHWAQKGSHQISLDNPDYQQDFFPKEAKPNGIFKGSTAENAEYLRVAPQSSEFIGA
Dickkopf-related protein 1 (Homo sapiens), sequence (O94907 whole entry, looked up): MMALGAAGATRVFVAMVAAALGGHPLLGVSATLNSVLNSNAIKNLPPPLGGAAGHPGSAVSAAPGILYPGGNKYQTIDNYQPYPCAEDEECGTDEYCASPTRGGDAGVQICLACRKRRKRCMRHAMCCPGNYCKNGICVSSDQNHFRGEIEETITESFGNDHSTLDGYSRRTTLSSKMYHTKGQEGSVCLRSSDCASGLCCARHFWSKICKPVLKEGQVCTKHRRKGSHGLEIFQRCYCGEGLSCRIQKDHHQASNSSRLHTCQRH
Fibroblast growth factor 10 (Homo sapiens), sequence (O15520 whole entry, looked up): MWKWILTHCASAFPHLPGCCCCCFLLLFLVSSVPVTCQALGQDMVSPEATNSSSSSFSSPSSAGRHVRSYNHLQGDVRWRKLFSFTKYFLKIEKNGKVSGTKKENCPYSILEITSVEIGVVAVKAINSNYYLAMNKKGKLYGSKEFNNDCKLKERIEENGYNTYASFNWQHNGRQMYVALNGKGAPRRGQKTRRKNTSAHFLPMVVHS
Neurogenic locus notch homolog protein 3 (Homo sapiens), sequence (Q9UM47 whole entry, looked up): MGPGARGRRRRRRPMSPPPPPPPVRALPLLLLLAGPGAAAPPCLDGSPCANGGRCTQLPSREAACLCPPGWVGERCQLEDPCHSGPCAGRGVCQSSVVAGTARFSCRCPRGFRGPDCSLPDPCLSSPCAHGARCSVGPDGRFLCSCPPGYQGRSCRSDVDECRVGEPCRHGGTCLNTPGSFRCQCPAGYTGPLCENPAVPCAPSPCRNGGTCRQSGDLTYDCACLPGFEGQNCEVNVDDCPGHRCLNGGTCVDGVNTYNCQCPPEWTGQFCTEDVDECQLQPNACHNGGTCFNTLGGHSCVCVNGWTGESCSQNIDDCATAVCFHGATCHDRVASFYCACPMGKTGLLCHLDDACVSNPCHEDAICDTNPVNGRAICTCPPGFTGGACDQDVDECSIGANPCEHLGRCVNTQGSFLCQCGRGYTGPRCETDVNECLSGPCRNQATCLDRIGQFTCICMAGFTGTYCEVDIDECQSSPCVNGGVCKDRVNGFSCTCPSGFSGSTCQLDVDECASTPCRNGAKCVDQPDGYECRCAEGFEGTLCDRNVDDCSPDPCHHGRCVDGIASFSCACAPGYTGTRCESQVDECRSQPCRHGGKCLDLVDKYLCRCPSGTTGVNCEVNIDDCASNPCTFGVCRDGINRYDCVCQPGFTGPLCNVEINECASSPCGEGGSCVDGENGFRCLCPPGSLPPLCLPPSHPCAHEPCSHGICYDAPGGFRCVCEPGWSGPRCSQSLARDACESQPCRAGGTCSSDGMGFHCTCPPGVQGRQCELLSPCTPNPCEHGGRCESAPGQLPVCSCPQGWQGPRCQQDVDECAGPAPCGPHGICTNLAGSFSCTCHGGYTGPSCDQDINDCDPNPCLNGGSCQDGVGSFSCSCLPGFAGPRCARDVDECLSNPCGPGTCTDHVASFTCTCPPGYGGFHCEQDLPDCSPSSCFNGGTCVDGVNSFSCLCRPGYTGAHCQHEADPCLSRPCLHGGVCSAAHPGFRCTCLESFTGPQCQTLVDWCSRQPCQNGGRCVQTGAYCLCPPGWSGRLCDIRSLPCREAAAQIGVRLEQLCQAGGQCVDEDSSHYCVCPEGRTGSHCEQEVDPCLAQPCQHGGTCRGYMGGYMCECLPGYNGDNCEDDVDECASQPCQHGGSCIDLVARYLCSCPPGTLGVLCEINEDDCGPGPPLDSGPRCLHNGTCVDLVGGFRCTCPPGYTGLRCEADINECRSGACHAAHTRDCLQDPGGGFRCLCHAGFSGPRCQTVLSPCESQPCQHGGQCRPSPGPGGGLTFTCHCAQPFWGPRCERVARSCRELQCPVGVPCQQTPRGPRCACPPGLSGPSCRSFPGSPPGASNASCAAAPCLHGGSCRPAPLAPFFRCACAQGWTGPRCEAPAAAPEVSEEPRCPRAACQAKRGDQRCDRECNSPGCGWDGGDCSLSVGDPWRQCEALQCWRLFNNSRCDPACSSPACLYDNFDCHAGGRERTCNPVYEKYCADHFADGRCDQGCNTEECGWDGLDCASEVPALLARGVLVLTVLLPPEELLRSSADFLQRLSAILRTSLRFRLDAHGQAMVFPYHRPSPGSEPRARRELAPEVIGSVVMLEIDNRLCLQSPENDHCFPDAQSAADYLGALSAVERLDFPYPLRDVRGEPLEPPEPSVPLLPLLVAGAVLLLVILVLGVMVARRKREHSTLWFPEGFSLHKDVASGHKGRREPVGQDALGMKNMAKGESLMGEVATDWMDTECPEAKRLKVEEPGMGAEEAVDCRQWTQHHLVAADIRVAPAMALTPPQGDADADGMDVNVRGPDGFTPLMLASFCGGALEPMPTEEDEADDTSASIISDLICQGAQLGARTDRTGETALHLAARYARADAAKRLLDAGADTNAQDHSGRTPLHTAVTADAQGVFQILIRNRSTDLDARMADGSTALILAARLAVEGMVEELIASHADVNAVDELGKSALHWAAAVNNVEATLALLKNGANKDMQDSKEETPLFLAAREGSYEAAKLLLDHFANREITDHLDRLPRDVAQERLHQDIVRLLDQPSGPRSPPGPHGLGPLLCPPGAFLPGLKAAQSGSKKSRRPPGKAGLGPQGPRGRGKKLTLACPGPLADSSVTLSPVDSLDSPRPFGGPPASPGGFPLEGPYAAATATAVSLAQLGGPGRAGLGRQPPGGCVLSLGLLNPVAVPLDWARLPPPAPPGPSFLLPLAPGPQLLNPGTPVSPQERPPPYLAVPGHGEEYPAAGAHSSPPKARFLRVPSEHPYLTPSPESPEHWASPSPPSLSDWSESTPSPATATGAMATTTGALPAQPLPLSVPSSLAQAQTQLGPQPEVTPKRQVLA

| Compound | composite z-score [1] | z-score [2] | z-score [3] | z-score [4] | composite z-score [5] | z-score [6] | composite z-score [7] | composite z-score [8] | composite z-score [9] | composite z-score [10] | composite z-score [11] | composite z-score [12] | composite z-score [13] | z-score [14] | composite z-score [15] | composite z-score [16] | composite z-score [17] | composite z-score [18] | composite z-score [19] | composite z-score [20] |
| --- | --- | --- | --- | --- | --- | --- | --- | --- | --- | --- | --- | --- | --- | --- | --- | --- | --- | --- | --- | --- |
| C=CCC(OC(C)=O)[C@@H]1[C@@H](N(Cc2ccc(-c3ccccc3)cc2)C(=O)c2ccc(C)cc2)c2cc(OCCCO)ccc2N1C(=O)Cc1ccc2ccccc2c1 (stereo not given in full) | 0.543 | -2.04 (inactive) | -0.71 (inactive) | -0.633 (inactive) | 0.51 | 1.64 (inactive) | -0.0042 | -0.0965 | 0.187 | -0.126 | -0.334 | -0.199 | 0.0333 | -1.84 (inactive) | 0.107 | -0.197 | 0.251 | -0.274 | 0.258 | 0.567 |
| C=C(COC)/C(=C/C[C@H](OC(C)=O)c1cccc(OCCO)c1)c1cnc2ccccc2c1 | 1.53 | 1.25 (inactive) | -0.0332 (inactive) | 1.03 (inactive) | 2.18 | -0.094 (inactive) | -0.0415 | 1.64 | 1.04 | -0.0267 | 1.38 | -0.0559 | 0.0794 | 0.344 (inactive) | 1.51 | 0.965 | 0.771 | 1.58 | 0.83 | 1.75 |
| O=C1OCCC=C[C@H]2OC34C=CCN(c5ccc(Cl)cc5)C(=O)[C@H]3N(CCCCCCO)C(=O)[C@@H]4C12 (stereo not given in full) | 0.117 | 0.115 (inactive) | -1.1 (inactive) | -0.337 (inactive) | 0.455 | 1.78 (inactive) | -0.139 | -0.979 | -0.379 | -0.191 | 1.12 | -0.0366 | 0.499 | 0.189 (inactive) | -0.744 | -0.359 | -1.23 | -0.509 | -0.712 | -0.279 |
| CN(C)CCCCNC(=O)[C@H]1C[C@H]2C(=O)N[C@@H](CCCC[N+](C)(C)C)C(=O)N2[C@H]1c1ccc(O)cc1 | 0.366 | -0.838 (inactive) | 0.0639 (inactive) | -0.682 (inactive) | -0.2 | 0.744 (inactive) | -0.0011 | -0.0923 | -0.529 | -0.194 | 1.26 | -0.209 | -0.328 | -1.48 (inactive) | -0.937 | -0.55 | -0.327 | -0.205 | 0.357 | 0.0643 |
| Cc1ccccc1C(O)C1C=CC2C(=O)N(c3ccccc3)C(=O)C2N1Nc1ccc([N+](=O)[O-])cc1 (stereo not given) | 1.45 | -0.715 (inactive) | 0.796 (inactive) | 2.67 (inactive) | 3.39 | 0.13 (inactive) | 0.0839 | 0.327 | 1.05 | 0.156 | 1.3 | 0.25 | 0.793 | -0.0433 (inactive) | 0.597 | 1.29 | 0.217 | 1.19 | 0.0125 | 0.816 |
| C=C[C@@H](C)[C@@H](OC(=O)Nc1ccc(SC)cc1)c1ccc(OCCO)cc1 | 1.19 | 0.222 (inactive) | -1.58 (inactive) | -0.31 (inactive) | 1.92 | 1.41 (inactive) | -0.106 | 0.172 | 0.194 | 0.0348 | 1.4 | -0.289 | 0.753 | -1.01 (inactive) | 0.472 | 0.335 | 0.0159 | 0.426 | -0.185 | 0.0303 |
| [N-]=[N+]=NC[C@H](Cc1ccccc1)NC(=O)c1ccccc1 | 0.376 | -1.02 (inactive) | -2.38 (inactive) | -1.27 (inactive) | 0.214 | 1.56 (inactive) | -0.0666 | 0.014 | -0.371 | -0.14 | -0.554 | -0.124 | -0.414 | -0.0894 (inactive) | -0.0183 | -0.089 | 0.0214 | -0.394 | 0.0359 | 0.382 |
| CC(C)N1CC=CC23O[C@@H]4/C=C\CCCOC(=O)C4[C@H]2C(=O)N(CCCCCCO)[C@@H]3C1=O (stereo not given in full) | 0.529 | 0.226 (inactive) | -2.03 (inactive) | -0.331 (inactive) | 3.18 | 2 (inactive) | -0.121 | -1.26 | -0.112 | -0.152 | 1.44 | 0.0846 | 0.777 | 0.569 (inactive) | -0.614 | -0.24 | -1.12 | -1.04 | -1.08 | 1.03 |
| CCCNC(=O)[C@@]1(C)c2ccccc2C(=O)N(Cc2ccccc2)[C@H]1c1ccc(CO)cc1 | 1.54 | -0.864 (inactive) | -1.08 (inactive) | -0.871 (inactive) | 2.76 | 1.32 (inactive) | 0.0844 | -1.1 | -0.127 | -0.094 | 0.956 | 0.74 | 0.963 | 1.34 (inactive) | 0.391 | -0.136 | -1.54 | -0.487 | -0.766 | -0.765 |
| COc1cc(CO)cc(I)c1O[C@H]1C=C(C(=O)NCCO)C[C@@H](NCC2CCCCC2)[C@@H]1O | 0.332 | -1.94 (inactive) | -0.883 (inactive) | -0.999 (inactive) | 2.65 | 1.69 (inactive) | -0.0719 | 0.323 | 0.793 | -0.067 | 0.587 | -0.155 | -0.103 | -0.47 (inactive) | 0.536 | 0.0102 | 0.151 | 0.607 | 0.502 | 0.328 |
